Hits are enriched below; roughly 3.5% of the tested compounds scored in any of these assays.
BoNT A protease – BoNT/A light chain protease inhibitors, primary screen, biochemical, flow cytometry, MLPCN library | multiplex microsphere protease substrate cleavage | 360,000 compounds, 0.17% hits | inhibition, % at 10 µM; also: plate controls were buffer without enzyme for full effect and enzyme alone for no effect
BoNT F protease – BoNT/F light chain protease inhibitors, primary screen, biochemical, flow cytometry, MLPCN library. Botulinum neurotoxin type F light chain protease (Clostridium botulinum). AID 588497, 2011. 360,000 compounds, 0.22% hits. Multiplex microsphere protease cleavage assay. inhibition, % at 10 µM; in the data active = inhibition above about 35%, passing the limit was not always enough; inconclusive = no clear call, values can overlap the other calls; also: plate controls were buffer without enzyme for full effect and enzyme alone for no effect
Bead autofluor – counter-screen for toxin protease inhibitors: compound fluorescence; compound autofluorescence counterscreen, microsphere flow cytometry; active compounds read high; fluorescence intensity (concentration not given with the values); 360,000 compounds, 3.1% hits; AID 624483; in the data active = fluorescence intensity above about 16000; inconclusive = no clear call, values can overlap the other calls
Anthrax LF inh2 – Bacillus anthracis LF protease inhibitors, primary screen, biochemical, multiplex microsphere, MLPCN library; inhibition, % at 10 µM; 360,000 compounds, 0.12% hits; multiplex microsphere protease cleavage assay; Lethal factor (Bacillus anthracis), P15917; also: plate controls were buffer without enzyme for full effect and enzyme alone for no effect
* = called active by the depositor; ? = inconclusive. Rule as the data show it, unless noted: active = inhibition above about 30%; inconclusive = no clear call, values can overlap the other calls; inactive = below that.

SMILES	BoNT A protease	BoNT F protease	Bead autofluor	Anthrax LF inh2
Cc1cccc(NC(=O)NCc2ccc3c(c2)OCO3)c1	-1	-4	?	-4
Cc1onc(-c2c(F)cccc2Cl)c1C(=O)Nc1sc2c(c1C(N)=O)CCC2	-1	-2	16903*	-3
Cc1ccc(C(=O)CSc2nc3ccccc3c(=O)[nH]2)cc1	3	4	21593*	-8
Cc1ccc2c(c1)N(CCC(=O)NCc1ccco1)C(=O)CO2	-2	-5	22695*	-1
COc1cc2nc(CN3CCN(S(=O)(=O)c4ccccc4[N+](=O)[O-])CC3)[nH]c(=O)c2cc1OC	0	-3	3328	6
CCOC(=O)N1CCN(C(=S)Nc2cccc(C)c2)CC1	-2	-4	23824*	-13
CCNC(=O)C1(C)CCN(C(=O)c2ccc(C#N)cc2)C1 (centres undefined)	-1	-11	3649	-2
C=CCn1c(C)cc(C(=O)CSc2nc3ccccc3[nH]2)c1C	?	1	23335*	-3
COCCn1c(C)cc(C(=O)COC(=O)CCc2ccc(S(=O)(=O)N3CCOCC3)cc2)c1C	?	-2	22125*	-3
O=C(CC1SC(=O)N(c2ccccc2)C1=O)Nc1ccccc1 (centres undefined)	1	-4	21831*	-3
O=C(Cc1ccccc1)N1CCCC1c1ccccc1 (centres undefined)	-2	-6	21410*	-2
COc1ccc(NC(=O)Cn2nnc(-c3ccccc3F)n2)cc1Cl	1	6	3048	-1
COc1ccc(C(=O)CSc2nnc(CN3CCCCC3)n2-c2ccc(F)cc2)cc1OC	0	-28	2073	2
CCOc1ccc(NC(=O)CSCc2cnn(-c3ccccc3)c2-n2cccc2)cc1	1	-1	19959*	-2
Cc1ccccc1OCc1nnc(SCC(=O)Nc2ccc3c(c2)OCO3)n1C	2	7	8622	3
Cc1ccccc1C(=O)NNC1=NCCC1	-1	-1	17045*	0
C=CCn1c(SCC(=O)O)nnc1-c1ccccc1	0	0	22122*	-6
Cc1ccc(NC(=O)CSc2nc(=O)cc(N)n2-c2ccccc2)cc1	0	-2	4224	1
Cc1cc(=O)[nH]c(S/C=C/c2ccccc2)n1	-2	-3	20598*	-2
Cc1cccn2c(=O)c3cc(C(=O)NCCN4CCOCC4)c(=N)n(CCN4CCOCC4)c3nc12	0	-1	4309	-1
OCC(CO)(CO)N=Cc1c(O)ccc2ccccc12	0	2	16546*	0
Cc1nc2c(OCc3cc(Cl)cc(Cl)c3)cccn2c1N(C)C(=O)CCC1CCCC1	0	-2	3931	-7
CC(=O)c1c(C)[nH]c(C(=O)Nc2ccc(C)cc2Br)c1C	-1	0	5259	1
O=C(NCc1cccc(F)c1)c1cccc2c1C(=O)c1ccc(N3CCCC3)cc1S2(=O)=O	10	17	4444	12
O=S1(=O)CC(N2CCN(c3ccccn3)CC2)CN1Cc1ccccc1 (centres undefined)	-1	-14	4334	-7
SMILES	BoNT A protease	BoNT F protease	Bead autofluor	Anthrax LF inh2
C=Cc1ccc(CC2(C)C(=O)Nc3ccc(-c4cccnc4)cc32)cc1 (centres undefined)	0	-4	3475	-2
O=C(Cc1nc(-c2ccc([N+](=O)[O-])cc2)cs1)Nc1ccccc1	2	1	21221*	-5
C[C@@H]1CN([C@H](C)CO)C(=O)c2cc(Br)cnc2O[C@@H]1CN(C)C(=O)c1ccccc1	0	-3	3620	2
Cc1ccc(-n2[nH]c(=O)c(-c3ccccn3)c2C)cc1	0	-5	4587	-2
O=C(NCCc1ccccc1)c1noc2c1CCc1ccccc1-2	14	20	17456*	0
CCCCCC(=O)N/N=C/c1cccs1	0	1	22461*	-2
CCCCn1c(O)c(C(C)=NCc2ccc(F)cc2)c(=O)[nH]c1=O	-1	-4	23819*	-1
O=C(NC(Cc1c[nH]c2ccccc12)C(=O)O)OCC1c2ccccc2-c2ccccc21 (centres undefined)	0	-5	5532	4
CN[C@@H](CO)C(=O)NC[C@H]1O[C@@H](n2cc(C)c(=O)[nH]c2=O)C[C@@H]1O	0	-9	3941	0
Cc1nc(NC(C)c2ccccc2)c2c3c(sc2n1)CCC3 (centres undefined)	-1	-2	16604*	4
O=C(c1ccccc1NS(=O)(=O)c1ccc([N+](=O)[O-])cc1[N+](=O)[O-])N1O[C@@H]2C=C[C@H]1C2	0	-2	3826	-8
Cc1ccc(-c2nnc(Nc3ccccc3)c3ccccc23)cc1S(=O)(=O)NCC1CCCO1 (centres undefined)	3	3	21430*	-1
CC(=O)c1ccc(NC(=O)C2CCCNC2=O)cc1 (centres undefined)	?	-1	21778*	-4
CC(C(=O)N1CCC(C(N)=O)CC1)N(c1ccc(Oc2ccccc2)cc1)S(C)(=O)=O (centres undefined)	1	1	20200*	0
CCCOC(=O)Nc1ccc(N2CCCCC2)cc1	2	1	22287*	-3
Cc1cc(C)nc(SC(C)C(=O)Nc2ccc(S(N)(=O)=O)cc2)n1 (centres undefined)	?	2	21604*	1
CCN(c1ccccc1)S(=O)(=O)c1ccc2[nH]cc(C(=O)NCCOC)c(=O)c2c1	-1	-6	3238	0
CSc1ncnc2c1ncn2CCCN1CCN(c2ccccn2)CC1	0	-10	3451	0
CCN1CCN(c2nc3sc4c(c3c(=O)n2-c2ccc(OC)cc2)CCCCC4)CC1	-1	-3	16947*	0
COc1ccc(NC(=O)NCc2ccccn2)cc1OC	7	14	19081*	-16
CC(C)CNc1ncnc2c1ncn2[C@H]1CN(Cc2cccs2)C[C@@H](CO)O1	0	0	3565	4
Cc1csc(C)[n+]1CC(=O)c1ccccc1	-1	48*	3957	8
O=C(Cn1cnc2ccccc2c1=O)NCCC(=O)N1CCN(c2ccccc2)CC1	?	2	22618*	-5
O=S(=O)(NCc1ccco1)c1ccc(S(=O)(=O)N2CCCCC2)cc1	-1	-4	23145*	-6
CCOc1ccc(Cl)cc1-c1cc(C(=O)Nc2ccc(Br)cc2)[nH]n1	-1	-8	4476	-4
SMILES	BoNT A protease	BoNT F protease	Bead autofluor	Anthrax LF inh2
COCCN1C(=O)C(=O)/C(=C(/O)c2ccc(S(=O)(=O)N3CCOCC3)cc2)C1c1cccc(OC)c1 (centres undefined)	-2	-3	4468	0
CC(=O)Nc1ccc(NC(=O)Cc2ccc(S(=O)(=O)N3CCCCC3)cc2)cc1	-2	6	6425	2
CCOc1ccccc1C(=O)NCC(=O)NCCSc1ccc(Br)cc1	1	5	4658	-2
O=C(COC(=O)CCc1ccccc1)Nc1ncc(Cl)cc1Cl	-1	-1	16931*	-1
COc1ccccc1CCC(=O)Nc1ccc(S(=O)(=O)Nc2ncccn2)cc1	0	-10	7758	4
CC1(C)CN(C2CCCCC2)C(=O)[C@H]1CC(=O)Nc1ccc(Br)cc1	0	-1	4110	-6
COc1ccc(C(=O)CSc2n[nH]c(-c3ccco3)n2)cc1	-1	-2	17016*	-1
CCCCNC(=O)c1nc(C2CCN(S(=O)(=O)c3ccccc3C(F)(F)F)CC2)oc1-c1ccccc1	0	-2	5453	-9
